A short description of test [1]: StAR promoter reporter inhibitors, counter-screen for LRH-1 inverse agonist project, cell-based, luminescence, high throughput (AID 651611; in the data active = inhibition above about 28%). Conditions: StAR promoter luciferase reporter counterscreen, at 3.6 µM, active compounds read high.
The target in test [2] is Nuclear receptor subfamily 5 group A member 2 (Homo sapiens) (UniProt O00482). In words: NR5A2 activity suppression in reporter cells – cell-based, luminescence, confirmation (AID 651613; in the data active = inhibition above about 42%;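 also: HEK293T cells co-transfected with LRH-1 and StAR promoter luciferase reporter; 0% = vehicle wells and 100% = parental cells lacking receptor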). Conditions: cell-based LRH-1 luciferase reporter, inverse agonism; at 3.6 µM; active compounds read high.
Test [3] addresses Steroidogenic factor 1 (Homo sapiens) (UniProt Q13285). In words: inverse agonism at SF1 nuclear receptor – cell-based, luminescence, high throughput, counter-screen for LRH-1 inverse agonist project (AID 651614; in the data active = inhibition above about 44%;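 also: cells cotransfected with StAR promoter reporter and SF1 expression vector; 0% = vehicle on cells with receptor and 100% = vehicle on cells lacking receptor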). The conditions noted are these: cell-based SF1 luciferase reporter, at 3.6 µM, active compounds read high.
The nature of test [4]: compounds suppressing VP16-driven luciferase signal – cell-based, luminescence, high throughput, counter-screen for LRH-1 inverse agonist project (AID 651615). The conditions noted are these: Gal4-VP16 luciferase reporter cells, at 3.6 µM, active compounds read high.

Unmarked numbers belong to inactive results. Active and inactive are the calls of the source. Rule as the data show it, unless noted: active = inhibition above about 33%; inactive = the rest.

Here are results for 24 compounds from PubChem BioAssay.

Chain of Nuclear receptor subfamily 5 group A member 2 (Homo sapiens) (O00482 whole entry, looked up): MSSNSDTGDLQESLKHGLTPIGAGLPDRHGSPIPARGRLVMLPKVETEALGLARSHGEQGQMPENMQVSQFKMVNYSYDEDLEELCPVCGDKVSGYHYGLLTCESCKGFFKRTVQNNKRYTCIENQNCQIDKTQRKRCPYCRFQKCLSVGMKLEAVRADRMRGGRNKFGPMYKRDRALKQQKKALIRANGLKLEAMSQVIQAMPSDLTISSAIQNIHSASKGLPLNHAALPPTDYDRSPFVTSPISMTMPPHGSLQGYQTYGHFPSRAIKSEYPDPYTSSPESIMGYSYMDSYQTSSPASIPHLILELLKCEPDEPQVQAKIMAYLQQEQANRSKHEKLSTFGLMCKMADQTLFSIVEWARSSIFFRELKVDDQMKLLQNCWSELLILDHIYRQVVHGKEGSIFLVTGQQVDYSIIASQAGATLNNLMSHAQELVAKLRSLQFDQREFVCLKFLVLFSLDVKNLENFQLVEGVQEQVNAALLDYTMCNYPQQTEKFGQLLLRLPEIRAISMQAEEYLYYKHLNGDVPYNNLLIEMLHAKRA
Chain of Steroidogenic factor 1 (Homo sapiens) (Q13285 whole entry, looked up, the tested form may be a part): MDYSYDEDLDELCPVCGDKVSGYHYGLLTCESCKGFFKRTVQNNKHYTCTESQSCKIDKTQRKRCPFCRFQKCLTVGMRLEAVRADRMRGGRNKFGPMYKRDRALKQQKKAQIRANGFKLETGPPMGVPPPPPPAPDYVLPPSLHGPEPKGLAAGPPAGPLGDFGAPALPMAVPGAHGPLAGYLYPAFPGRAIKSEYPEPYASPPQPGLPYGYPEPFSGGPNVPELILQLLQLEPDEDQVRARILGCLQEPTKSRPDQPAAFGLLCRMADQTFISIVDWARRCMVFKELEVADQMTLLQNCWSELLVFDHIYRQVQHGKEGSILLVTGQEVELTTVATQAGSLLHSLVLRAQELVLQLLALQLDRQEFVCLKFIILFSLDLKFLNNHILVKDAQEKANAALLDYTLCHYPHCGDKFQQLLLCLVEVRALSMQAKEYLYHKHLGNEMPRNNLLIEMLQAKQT

For `O=C(Cc1ccccc1)N/N=C/c1ccc([N+](=O)[O-])s1`, the inhibition in test [1] is 2.21%; in test [2] it was 60% (active); in test [3], 62.1% (active); in test [4] it was -9.91%.
For `Cc1ccc(NC(=O)c2ccc([N+](=O)[O-])o2)cc1S(=O)(=O)N1CCOCC1`, the inhibition was 17.7% in test [1], 58.5% (active) in test [2], 58.8% (active) in test [3] and -4.03% in test [4].
In the case of `COC(=O)c1ccc(NC(=O)CSC2=NCCN2)cc1`, the inhibition in test [1] is -0.27%; in test [2] it was 54.5% (active); in test [3], 43.8% (active); in test [4], 4.09%.
On the same counts, the results for `NC(=S)NNc1cc(Cl)cc(Cl)c1` are 12.8%, 50.1% (active), 40.4% and 11.7%.
Turning to `COc1ccc(-c2c(-c3ccccc3)c(C(=O)C(=O)NCCCN(C)C)n3ccc4cc(OC)c(OC)cc4c23)cc1OC`, the inhibition in test [1] is 20.4%; in test [2], 40.9%; in test [3], 32.1%; in test [4] it was 2.99%.
On to `COc1ccc(CCNC(=O)COC(=O)c2cccn2C)cc1`, for which the inhibition in test [1] is 19%; in test [2] it was 42.9% (active); in test [3], 46.3% (active); in test [4] it was -13.7%.
As for `O=C(Nc1cccnc1)c1ccc([N+](=O)[O-])s1`, the inhibition is 25.4% in test [1], 43.8% (active) in test [2], 51% (active) in test [3] and 11.1% in test [4].
On the same counts, the results for `CCOc1ccc(NC(=O)CN2C(=O)NC(C)(c3ccc(OC(F)F)cc3)C2=O)cc1` (stereo unspecified) are 18.8%, 62.6% (active), 59.2% (active) and -30.5%.
For `CCCC(=O)N1CCN(c2ccc(NC(=O)c3ccc([N+](=O)[O-])o3)cc2)CC1`, the inhibition in test [1] was -1.48%; in test [2], 52.9% (active); in test [3], 55.4% (active); in test [4], -18.4%.
The like results for `O=C(c1ccc([N+](=O)[O-])o1)N1CCN(c2nc3c(Cl)cccc3s2)CC1` were, in that order, 10.8%, 64.6% (active), 61.3% (active) and 3.24%.
For `CCCc1nc2cc(C)c(Br)c(C)n2c1Cc1ccc(OC)cc1C`, the inhibition is 15.2% in test [1], 48.3% (active) in test [2], 45.3% (active) in test [3] and 5.35% in test [4].
In the case of `CC(C)C(=O)N1CCN(c2ccccc2NC(=O)c2ccc([N+](=O)[O-])o2)CC1`, the inhibition is 10.9% in test [1], 59.1% (active) in test [2], 42.2% in test [3] and 25% in test [4].
For the compound `COc1ccc(CCC(=O)Nc2c(-c3ccc(N(C)C)cc3)[nH][nH]c2=O)cc1`, the inhibition in test [1] is 4.07%; in test [2] it was 27.3%; in test [3], 37.5%; in test [4], -2.18%.
Turning to `O=Cc1ccc(N2CCCCCC2)cc1`, the inhibition in test [1] was 3.14%; in test [2], 57.1% (active); in test [3], 56% (active); in test [4], -13.3%.
In the case of `CC(=O)Nc1cccc(C(=O)OCC(=O)N2CCN(C(=O)COC(=O)c3cccc(NC(C)=O)c3)CC2)c1`, the inhibition in test [1] is 21.9%; in test [2] it was 55.5% (active); in test [3], 47.6% (active); in test [4], -10.3%.
As to `O=c1[nH]c(Nc2ccc3c(c2)OCCO3)nnc1Cc1ccccc1`, the inhibition in test [1] is 0.14%; in test [2], 59.5% (active); in test [3] it was 37.8%; in test [4], -12.8%.
As for `CCCc1cc(NCCOCCO)n2c(nc3ccccc32)c1C#N`, the inhibition in test [1] was 4.93%; in test [2], 45.1% (active); in test [3], 36.6%; in test [4], -14.6%.
On the same counts, the results for `Cc1onc(-c2cccc(Cl)c2Cl)c1C(=O)O/N=C(\N)c1ccc([N+](=O)[O-])o1` are 11.8%, 69.7% (active), 67.3% (active) and -4.83%.
For the compound `Cc1cc(C)c(SCCc2ccncc2)c(C)c1`, the inhibition in test [1] is 5.23%; in test [2], 63.7% (active); in test [3], 57.5% (active); in test [4] it was 34.3% (active).
As for `Cn1c(CCNC(=O)c2cccs2)nnc1SCC(=O)N1CCN(c2ccccc2)CC1`, the inhibition in test [1] was 7.98%; in test [2] it was 29.8%; in test [3], 28.4%; in test [4] it was 0.01%.
In the case of `COc1ccc(NC(=O)/C(Cl)=C(/Cl)S(=O)Cc2ccc(Cl)cc2)cn1` (stereo unspecified), the inhibition is 58% (active) in test [1], 91.7% (active) in test [2], 84.6% (active) in test [3] and 89.5% (active) in test [4].
On to `Cc1[nH][nH]c(=O)c1N=Nc1ccc(S(N)(=O)=O)cc1`, for which the inhibition in test [1] was 20.7%; in test [2], 52.1% (active); in test [3] it was 51.5% (active); in test [4], 6.39%.
For `CCOc1ccc(NC(=O)COC(=O)CC2CCCCC2)cc1`, the inhibition in test [1] is 9.8%; in test [2], 44.4% (active); in test [3], 44.8% (active); in test [4], -6.37%.
As for `O=C(CSc1nc(=O)n2cc(Cl)ccc2n1)Nc1ccc2c(c1)OCCO2`, the inhibition in test [1] is 3.01%; in test [2], 47.8% (active); in test [3], 44.1% (active); in test [4] it was -4.83%.
